According to PubChem BioAssay (NCI):
The panel holds about 79,000 compounds, 15% with a hit somewhere; the sample as a whole holds those more often. No stated cut-off is given here; in the data, active means growth inhibition above about 70%; inactive means the rest.

Assays:
[1] = NCI Yeast Anticancer Drug Screen. Data for the rad50 strain (AID 155);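 further: 0% = growth of vehicle-only cultures of the same strain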; details: S. cerevisiae rad50 strain growth inhibition; at 50.0 µM; active compounds read high
Method in brief: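 Relative growth inhibition (compound vs vehicle) was measured in yeast with a defined repair-gene alteration.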

[2] = NCI Yeast Anticancer Drug Screen. Data for the mec2-1 strain (AID 157); details: S. cerevisiae mec2-1 strain, at 50.0 µM, active compounds read high
Method in brief: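 Using mec2-1 yeast: add compound, measure growth, express inhibition versus vehicle-treated cultures.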

[3] = NCI Yeast Anticancer Drug Screen. Data for the sgs1 mgt1 strain (AID 161);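 further: 0% = growth of cultures given vehicle only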; details: S. cerevisiae sgs1 mgt1 strain, at 50.0 µM, active compounds read high
Method in brief: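 Percent growth inhibition was derived by comparing compound-exposed mutant yeast with vehicle-exposed cultures. The strain carries alterations in DNA damage repair.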

[4] = NCI Yeast Anticancer Drug Screen. Data for the cln2 rad14 strain (AID 165);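 further: 0% = growth equal to vehicle treated cultures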; details: S. cerevisiae cln2 rad14 strain, at 50.0 µM, active compounds read high
Method in brief: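 Yeast strain cln2 rad14, bearing defects in cell cycle control and DNA repair, serves as the test system; values reflect growth inhibition compared with vehicle.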

[5] = NCI Yeast Anticancer Drug Screen. Data for the bub3 strain (AID 167); details: S. cerevisiae bub3 mutant strain, at 50.0 µM, active compounds read high
Method in brief: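 Screening used yeast with an engineered genetic alteration affecting cell cycle control. Compound-exposed cultures were compared with vehicle cultures, and reduced growth was taken as inhibition.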

[6] = NCI Yeast Anticancer Drug Screen. Data for the mlh1 rad18 strain (AID 175); details: S. cerevisiae mlh1 rad18 strain growth inhibition; at 50.0 µM; active compounds read high
Method in brief: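 Steps: expose repair-defective yeast to compound; measure growth; express inhibition against vehicle-treated controls.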

Measured: growth inhibition

O=C1C=C(CCC2=CC(=O)c3ccccc3C2=O)C(=O)c2ccccc21
inactive: [1] 4.65% | [2] -23.5% | [3] -26.9% | [4] -10.9% | [5] -26.5% | [6] -28.6%

OCC1OC(O)C(CO)OC1O (stereo not given)
inactive: [1] 16.1% | [2] -5.2% | [3] 3.7% | [4] 40.2% | [5] 22.2% | [6] -5.2%

O=[N+]([O-])c1cc(C(F)(F)F)ccc1Cl
inactive: [1] -11.2% | [2] 10.3% | [3] -5.85% | [4] 31.3% | [5] -12.9% | [6] -27.8%

Cc1cccc(C)c1-n1c(C)nc2[nH]cc(C)c2c1=N
inactive: [1] 6.35% | [2] -6.25% | [3] 4.55% | [4] 5.1% | [5] 17.1% | [6] 8.95%

CCOC(=O)/C=C/C(=O)O.[Cu+2]
inactive: [1] 5.2% | [2] -14.3% | [3] -4% | [4] -13.7% | [5] -17.2% | [6] 11.9%

COC1CC(C)OC(OC2C(C)/C=C/C(=O)OC(C)C(COC3OC(C)C(O)C(OC)C3OC)C3OC3/C=C/C(=O)C(C)(O)CC2C)C1O (stereo not given)
inactive: [1] 1.55% | [2] -5.25% | [3] 3.55% | [4] 1.5% | [5] 5.25% | [6] 5%

CCOC(=O)c1cnc2n(c1=O)[C@H]1CCCC[C@@H]1N2
inactive: [1] 59% | [2] 5.55% | [3] -9.05% | [4] 9.75% | [5] 8.7% | [6] 5.65%

COC(=O)C1=C(C)N(NC(=O)c2ccccc2)C(C)(O)C12CCOC2=O (stereo not given)
inactive: [1] 1.25% | [2] -8.35% | [3] 5.85% | [4] -53% | [5] -9.65% | [6] -5.15%

CC(C)(C)/C=C/N=NNc1ccccc1C(=O)NC(C)(C)C
inactive: [1] 9.5% | [2] 0.2% | [3] 1.8% | [4] -54.5% | [5] -2% | [6] 12.1%

CCCCN(CCCC)CC(O)c1cc(-c2ccc(Cl)cc2)nc2c(Cl)cc(Cl)cc12 (stereo not given)
inactive: [1] 26.4% | [2] 5.05% | [3] 10.3% | [4] 18.1% | [5] 0.45% | [6] 28.9%

Nc1ccc(C(=O)O)c(N)c1
inactive: [1] -4.35% | [2] 1.45% | [3] -14.1% | [4] -40.3% | [5] -22.5% | [6] -1.1%

CC1CC(C)(C)C(C[NH-])C1[NH-].[Cl][Pt+2][Cl] (stereo not given)
inactive: [1] 23.8% | [2] 20.5% | [3] 34.3% | [4] 24.1% | [5] 28.9% | [6] 28.1%

CC(C)C1CCC2(C)C(CCC3C4(C)CCCC32OC4)C1 (stereo not given)
inactive: [1] -20.5% | [2] 1.35% | [3] 0.75% | [4] -25.1% | [5] 48% | [6] 11.4%

CC(c1ccccc1)/[N+]([O-])=C/c1ccccc1 (stereo not given)
inactive: [1] -31.7% | [2] -33.4% | [3] -46% | [4] -6.7% | [5] -57.2% | [6] -21.6%

CCCCCCC(=O)/C=C/c1ccccc1OC
inactive: [1] 9.15% | [2] -12.2% | [3] -3.55% | [4] -20.4% | [5] 2.3% | [6] -14.1%

NC[C@H]1Nc2ccccc2[C@@H](O)C1O (stereo not given in full)
inactive: [1] 14.6% | [2] 6.95% | [3] 0.4% | [4] 8.9% | [5] 12.6% | [6] -12.1%

CS(=O)(=O)N/N=C/C1C=CC=CC1 (stereo not given)
inactive: [1] -6.9% | [2] 0.7% | [3] -6.25% | [4] -24.4% | [5] -12.2% | [6] -26.6%

COC(C)CCOC(=O)c1ccccc1C (stereo not given)
inactive: [1] 10% | [2] -6.1% | [3] 0.8% | [4] -21.8% | [5] 24.9% | [6] 3.2%

COc1ccc2cc1Oc1ccc(cc1)C[C@@H]1c3cc(c(OC)cc3CCN1C)Oc1c(OC)c(OC)cc3c1[C@@H](C2)N(C)CC3
inactive: [1] 33% | [2] -20.8% | [3] 18.6% | [4] -2.7% | [5] 21.9% | [6] 31.2%

Cc1cccc(Cl)c1OCC(=O)Nc1ccccc1
inactive: [1] 20.9% | [2] 10.1% | [3] 20.8% | [4] 0.8% | [5] 58.6% | [6] -3.65%

CC(C)(CO)[C@@H](O)C(=O)NCCC(=O)O
inactive: [1] -27.5% | [2] -45.9% | [3] -10.2% | [4] 15.4% | [5] -27% | [6] -23.9%

COc1cc(C(=O)NC(CCN)(c2ccccc2)c2ccccc2)cc(OC)c1OC
inactive: [1] -2.55% | [2] 30.4% | [3] 14.4% | [4] 10.4% | [5] 43.2% | [6] 29.8%

N#C/C(=C\c1ccccc1Cl)C(=O)c1ccccc1
inactive: [1] 11.4% | [2] 11.8% | [3] -5.9% | [4] 9.9% | [5] 18.9% | [6] 32.4%

COC(=O)/C=C/c1cccc([N+](=O)[O-])c1
inactive: [1] -3.55% | [2] -2.25% | [3] 20.7% | [4] -48.8% | [5] -0.7% | [6] -18.3%

Oc1cncc2ccccc12
inactive: [1] 3.35% | [2] 5.2% | [3] 11.2% | [4] -1.35% | [5] 1.6% | [6] -4.85%

CC#CC#C/C=C1/C=CC2(CC=CO2)O1 (stereo not given)
inactive: [1] 1.55% | [2] 7.95% | [3] 9.85% | [4] 12.3% | [5] 25.3% | [6] 29.6%

Cc1cc(CC(=S)[S-])[n+](C)c(CC(=S)S)c1
inactive: [1] 12.2% | [2] 8.05% | [3] -14.1% | [4] 3.75% | [5] -1.55% | [6] 19.8%

O=C(Nc1ccc(Cl)cc1)Nc1nnc2nc(C(C(=O)c3cccs3)c3nc4nnc(NC(=O)Nc5ccc(Cl)cc5)n4[nH]c3=O)c(=O)[nH]n12
inactive: [1] 1.55% | [2] 12.2% | [3] 0.1% | [4] 15.8% | [5] 0.05% | [6] -13.8%

COc1cc(OC)c(NC(=O)C(Cl)(Cl)Cl)cc1Cl
inactive: [1] 4% | [2] 42% | [3] 5.9% | [4] -17.4% | [5] 30.9% | [6] 27.4%

CCOC(=O)Oc1ccc(C(=O)Oc2ccccc2)cc1OC
inactive: [1] 18.1% | [2] 4.1% | [3] 12.9% | [4] -48.8% | [5] 42.1% | [6] 10%

Nc1ccc(F)c(F)c1
inactive: [1] 4.3% | [2] -6.65% | [3] 14.2% | [4] -20% | [5] 2.65% | [6] 13.8%

CC1(C)OCC(C(O)C2OC(C)(C)OC2/C=N\O)O1 (stereo not given)
inactive: [1] -3.9% | [2] -18% | [3] -0.2% | [4] -0.5% | [5] -1.45% | [6] -17%

C/C(=N\Nc1cc(C)nc2cc3c(cc12)OCO3)c1cn(C)n(-c2ccccc2)c1=O
inactive: [1] 19.9% | [2] 54.5% | [3] 21.6% | [4] 34.9% | [5] 12.4% | [6] 39.1%

Cc1cc(Br)c[nH]c1=O
inactive: [1] -4.75% | [2] -7.7% | [3] -3.65% | [4] -20.2% | [5] -29.1% | [6] 5.05%

CCCCCCCCCCS(=O)(=O)CC(=O)O
inactive: [1] 3.8% | [2] -2.35% | [3] 14.7% | [4] -12.7% | [5] -8.3% | [6] -3.6%

CC(=O)OCCSc1ccc(Cl)cc1
inactive: [1] -2.4% | [2] 9.8% | [3] 6.6% | [4] -33.2% | [5] -23.3% | [6] -7.65%

Cc1cc(O)ccc1N=Nc1ccc(S(=O)(=O)O)cc1
inactive: [1] -26.8% | [2] -10.2% | [3] -10.6% | [4] 2.55% | [5] 4.55% | [6] -12.5%

FCCCCSc1ncnc2nc[nH]c12
inactive: [1] -25.3% | [2] -15.2% | [3] -24.7% | [4] -33.4% | [5] -11.5% | [6] -17.2%

CCN=C1SCCCS1
inactive: [1] -8.8% | [2] -22.8% | [3] -13.4% | [4] -19.5% | [5] -15.9% | [6] -14.8%

O=C(NC1CCCCC1)NC12CC3CC(CC(F)(C3)C1)C2
inactive: [1] -9.9% | [2] -12.8% | [3] -7.55% | [4] 5.65% | [5] -12.1% | [6] 6.7%
